Source: PubChem BioAssay AID493152 (Sanford-Burnham Center for Chemical Genomics, 2011)
Some of the results follow. Unmarked numbers belong to inactive results. The source made the active and inactive calls.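 The calls were made as follows: active = inhibition reaching a set limit in any replicate at 20 µM, the limit being 80% of the first screen's; inactive = the rest.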

target: DNA dC->dU-editing enzyme APOBEC-3G (Homo sapiens) (UniProt Q9HC16); assay: human A3G ssDNA deamination inhibition, hit confirmation – biochemical, fluorescence, single-stranded DNA substrate, single concentration (AID 493152); details: recombinant A3G ssDNA deaminase, UDG/FAM-TAMRA fluorescence; at 20 µM; active compounds read high
Sequence (Q9HC16 whole entry, looked up): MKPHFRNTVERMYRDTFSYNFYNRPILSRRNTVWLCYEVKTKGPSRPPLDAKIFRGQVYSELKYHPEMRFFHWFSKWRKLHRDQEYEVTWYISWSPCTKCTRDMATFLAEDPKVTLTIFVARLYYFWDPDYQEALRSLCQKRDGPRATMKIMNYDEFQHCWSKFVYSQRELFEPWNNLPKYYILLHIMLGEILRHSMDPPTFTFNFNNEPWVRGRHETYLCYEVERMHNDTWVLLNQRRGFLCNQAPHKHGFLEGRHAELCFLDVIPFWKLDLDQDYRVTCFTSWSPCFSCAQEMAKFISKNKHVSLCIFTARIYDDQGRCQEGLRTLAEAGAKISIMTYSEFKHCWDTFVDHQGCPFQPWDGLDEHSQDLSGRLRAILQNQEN

SMILES	inhibition
COC(=O)c1cccc(-n2[nH]nnc2=S)c1	-14.5%
Cc1cc(-c2n[nH]c(=S)n2-c2ccc(C)c(C)c2)no1	74.9% (active)
CCOc1cc(C(=S)N2CCOCC2)ccc1O	65.3% (active)
Cc1ccnc(-n2sc3ccccc3c2=O)n1	55.1% (active)
S=c1[nH]nc(-c2cc(-c3ccccc3)n[nH]2)n1/N=C/c1c2ccccc2cc2ccccc12	8.05%
COCc1c(N)c(C)nc(Cl)c1C#N	84.5% (active)
Cn1c2ccccc2c(=O)c2c(=O)n(Cc3ccco3)c(COc3ccccc3)nc21	22%
Cc1ccc(S(=O)(=O)N(C)CC(=O)NCCc2c[nH]c3ccccc23)cc1	4.16%
CC(C)(C)c1nnc(NC(=O)C2c3ccccc3Oc3ccccc32)s1	31.2% (active)
COc1ccc(N2C(=O)CC(Sc3n[nH]c(-c4ccc(C)cc4)n3)C2=O)cc1 (stereo not drawn)	46% (active)
O=c1[nH]c2ccccc2n2c(-c3ccccc3)nnc12	26% (active)
CCOc1ccc(NC(=O)Nc2cc(C)on2)cc1	0.05%
S=c1[nH]nc(Nc2ccccc2)s1	68.3% (active)
O=C1CC(Sc2ncn[nH]2)C(=O)N1c1ccccc1 (stereo not drawn)	40.4% (active)
CCC(CC)c1nnc(NC(=O)C2CCN(C(=O)c3ccco3)CC2)s1	24.5% (active)
Cc1noc(C)c1CSc1nc2cc(S(=O)(=O)N3CCOCC3)ccc2o1	71.6% (active)
S=c1[nH]nc(-c2ccc(Cl)cc2)n1CC1CCCO1 (stereo not drawn)	55.9% (active)
Cc1nc2scc(-c3cccs3)c2c(=O)n1N	0.32%
